Our source for the Potency and outcome values is PubChem BioAssay (NCATS).

One assay addresses Furin (Homo sapiens) (UniProt P09958). Briefly: Furin counterscreen qHTS for Zika virus inhibitors (AID 1347149). Also: nearly all actives have a fitted effect of over 70% in size. Also: potency is read from the fitted curve at half-maximal effect. The procedure, abridged:
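Counterscreen measures cleavage of 2 microM BOC-RVRR-AMC, below its ~15 microM Km, by 5 nM full-length human furin at pH 7.0 after a 15-min compound preincubation. Inhibition derives from the 15-min fluorescence increase at 37C.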

Assay [1] in a line: Confirmatory screen GU Rhodamine qHTS for Zika virus inhibitors qHTS (AID 1347157). Also: nearly all actives have a fitted effect of over 70% in size. Also: potency is read from the fitted curve at half-maximal effect. In outline:
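Percent inhibition derives from the 15-min fluorescence change (ex 480, em 540 nm), normalized to no-enzyme and no-inhibitor wells. Reactions contained 25 nM NS2B-NS3 complex and 1.5 microM substrate in 10 mM Tris-HCl pH 8.0.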

Assay [2] in a line: Confirmatory screen NINDS Rhodamine qHTS for Zika virus inhibitors (AID 1347161). Also: nearly all actives have a fitted effect of over 60% in size. Also: potency is read from the fitted curve at half-maximal effect. The procedure, abridged: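 Percent inhibition, normalized to uninhibited and enzyme-free controls, is fitted to a 4-parameter Hill equation. Fluorescence change comes from a 15-min cleavage of 1.5 microM bis-peptide Rhodamine110 substrate by 25 nM linked NS2B-NS3 at room temperature.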
A short description of assay [3]: Tertiary RLuc qRT-PCR qHTS assay for Zika virus inhibitors (AID 1347169). Also: top concentration of the series differs between compounds; nearly all actives have a fitted effect of over 55% in size. The procedure, abridged:
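Vero cells (1,000/well) infected with recombinant ZIKV-RLuc (Cambodian) at MOI 1-2 after compound addition, 48-72 hrs at 37 degrees C. Live-cell Renilla luciferase substrate added; luminescence read after 1-1.5 hrs.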

Assay [4] can be described thus: Confirmation and Secondary Assay for Modulators of Hemoglobin Beta Chain Splicing at IVS2 654 locus (AID 910).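 Also: per-well total GFP intensity by laser scanning cytometry after 2-day treatment.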 In outline:
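HeLa cells stably carrying EGFP interrupted by mutant beta-globin IVS2-654 intron (CMV-driven) were treated with compound for 2 days at 37C; corrected splicing was scored as total peak GFP intensity per well (488 nm excitation, 500-520 nm emission).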

Assay [5] is described as follows: Confirmation and Secondary Assay for Modulators of Hemoglobin Beta Chain Splicing at IVS2 705 locus (AID 930).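 Also: HeLa cells stably expressing the EGFP-705 splicing reporter; GFP fluorescence per well restored by corrected splicing of the IVS2-705 intron in EGFP; series mostly up to about 46 µM.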 In outline:
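Per-well GFP, captured at 1 x 8 µm resolution with 488 nm excitation, served as the read-out for HeLa EGFP-705 cells incubated 2 days with test compound versus DMSO.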

The target in assay [6] is Glutathione peroxidase 1 (Homo sapiens) (UniProt P07203). The assay can be described thus: Primary qHTS Assay for Inhibitors of Recombinant Selenoprotein Glutathione Peroxidase 1 (GPX1) (AID 1845191). Also: nearly all actives have a fitted effect of over 65% in size. In outline: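 GPX1 10 nM, GR 100 nM, GSH 1 mM, NADPH 0.5 mM, CHP 0.5 mM (final). 30-min cpd preincubation, RT. Ex340/Em450 read t=0, t=15 min.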
In assay [7] the target is Calcium and integrin-binding protein 1 (Homo sapiens) (UniProt Q99828). The assay can be described thus: Primary qHTS for Identification of Calcium Integrin Binding Protein 1 (CIB1) Competitor (AID 1508620).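 Also: GST tagged CIB1 binding a fluorescein labelled alphaIIb integrin peptide tracer; top concentration of the series differs between compounds.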 In outline:
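Fluorescence polarization competition: CIB1-GST (1 uM final) preincubated with compound 15 min at room temperature, then FITC-labeled alphaIIb peptide (100 nM final) added for another 15 min. Polarization read at Ex 480/Em 540.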

Records with an inconclusive call do not appear. The source made the active and inactive calls. Calls follow the shape of the dose curve; as a rule, active = well fitted curve in the direction sought with a large enough effect; inconclusive = small, poorly fitted or top-dose-only effect, or another doubt; inactive = no such curve, though single readings can be large; an effect the other way counts as inactive or inconclusive.

Calcium and integrin-binding protein 1 (Homo sapiens), sequence (Q99828 whole entry, looked up): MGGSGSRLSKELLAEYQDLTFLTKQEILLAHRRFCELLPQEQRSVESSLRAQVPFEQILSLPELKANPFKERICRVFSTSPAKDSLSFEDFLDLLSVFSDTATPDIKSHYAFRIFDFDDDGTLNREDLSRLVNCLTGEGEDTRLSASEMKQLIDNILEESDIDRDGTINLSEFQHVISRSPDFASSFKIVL
Furin (Homo sapiens), sequence (P09958 whole entry, looked up): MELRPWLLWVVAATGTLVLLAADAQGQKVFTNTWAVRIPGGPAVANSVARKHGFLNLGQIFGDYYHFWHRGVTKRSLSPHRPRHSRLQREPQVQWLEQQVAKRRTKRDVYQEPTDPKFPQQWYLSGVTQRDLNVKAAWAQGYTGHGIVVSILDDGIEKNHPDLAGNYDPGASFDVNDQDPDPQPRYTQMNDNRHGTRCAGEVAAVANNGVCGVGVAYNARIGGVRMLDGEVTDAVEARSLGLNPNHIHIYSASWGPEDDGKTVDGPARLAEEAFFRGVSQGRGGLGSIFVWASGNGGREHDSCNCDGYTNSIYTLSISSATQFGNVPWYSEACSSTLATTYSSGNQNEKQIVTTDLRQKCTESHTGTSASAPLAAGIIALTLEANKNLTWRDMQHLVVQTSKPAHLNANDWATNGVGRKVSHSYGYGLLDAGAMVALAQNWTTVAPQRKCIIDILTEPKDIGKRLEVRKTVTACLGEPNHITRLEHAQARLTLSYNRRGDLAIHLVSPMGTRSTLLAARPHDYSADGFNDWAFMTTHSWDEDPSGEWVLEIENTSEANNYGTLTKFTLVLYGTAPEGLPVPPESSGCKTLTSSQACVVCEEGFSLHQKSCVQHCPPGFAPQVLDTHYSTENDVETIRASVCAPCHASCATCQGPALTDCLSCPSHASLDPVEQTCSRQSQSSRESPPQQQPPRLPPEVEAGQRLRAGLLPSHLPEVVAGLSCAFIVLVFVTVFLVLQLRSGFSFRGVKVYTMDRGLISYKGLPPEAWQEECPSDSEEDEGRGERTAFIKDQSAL
Glutathione peroxidase 1 (Homo sapiens), sequence (P07203 whole entry, looked up): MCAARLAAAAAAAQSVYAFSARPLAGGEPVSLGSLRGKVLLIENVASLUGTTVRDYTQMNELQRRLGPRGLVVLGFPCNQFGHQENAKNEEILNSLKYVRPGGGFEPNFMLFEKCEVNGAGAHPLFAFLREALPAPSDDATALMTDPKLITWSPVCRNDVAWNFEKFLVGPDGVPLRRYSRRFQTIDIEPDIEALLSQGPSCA

`O=C(CSc1ncccc1C(=O)Oc1ccccc1Cl)Nc1ccccc1Cl`: the Potency result (with Furin (Homo sapiens); in assay [1]; in assay [2]; in assay [3]) was “inactive” throughout.

With `CC(C)c1nn2c(=O)cc(COC(=O)c3ccc(NC(=O)c4ccccc4Cl)cc3)nc2s1`, the Potency result (with Furin (Homo sapiens); in assay [1]; in assay [3]) was “inactive” in each case.

For the compound `CC(C)OC(=O)c1ccc(NC(=O)CSc2nc(-c3cccs3)cc(C(F)(F)F)n2)cc1`, the Potency in the assay with Furin (Homo sapiens) is 52.7 µM (active). Also, the Potency entry in assay [1], in assay [2] and in assay [3] was “inactive” in each case.

On to `O=C(OCC#CCSc1nnc(-c2cccc3ccccc23)o1)c1ccc(C(F)(F)F)cc1`, for which the Potency with Furin (Homo sapiens) was 41.8 µM (active). Moreover, the Potency result in assay [1], in assay [2] and in assay [3] was “inactive” throughout.

Turning to `Cc1cn2c(=O)cc(COC(=O)c3ccc(NC(=O)c4ccc(C(C)(C)C)cc4)cc3)nc2s1`, in the assay with Furin (Homo sapiens), the Potency was 46.9 µM (active). Moreover, the Potency entry in assay [1], in assay [2] and in assay [3] was “inactive” in each case.

For the compound `Cc1cc(NC(=O)c2ccc(Cl)c(Cl)c2)ccc1-c1cc2ccccc2oc1=O`, the results for the Potency (with Furin (Homo sapiens); in assay [1]; in assay [2]) were 66.3 µM (active), 44.7 µM (active) and 31.6 µM (active), respectively. In addition, in assay [3], the Potency result was “inactive”.

As for `NC(Cc1cc(I)c(Oc2cc(I)c(O)c(I)c2)c(I)c1)C(=O)O` (centres undefined), the compound was classed as inactive in assay [4] and in assay [5]. For the same compound, the Potency result (in the assay with Furin (Homo sapiens); in assay [3]; in assay [6]) was “inactive” each time. Further, the Potency in assay [1] is 31.6 µM (active); in assay [2], 22.4 µM (active).

Take `O=C(Nc1ccccc1C(=O)OCc1cc(=O)n2nc(C3CC3)sc2n1)c1cccc(F)c1`: the Potency entry (with Furin (Homo sapiens); in assay [1]; in assay [2]; in assay [3]) was “inactive” each time.

As for `CC(C)c1nn2c(=O)cc(COC(=O)c3ccc(NC(=O)CCc4ccccc4)cc3)nc2s1`, the Potency entry (with Furin (Homo sapiens); in assay [1]; in assay [3]) was “inactive” each time.

For the compound `O=C(OCC#CCSc1nnc(-c2cccc3ccccc23)o1)c1ccc(F)c(F)c1`, the Potency with Furin (Homo sapiens) was 59.1 µM (active). Also, the Potency entry in assay [1], in assay [2] and in assay [3] was “inactive” each time. For the same compound, the outcome in assay [7] was inactive.

Take `N#C/C(=C\c1ccc(Cl)cc1)c1nc(-c2cc3c(ccc4ccccc43)oc2=O)cs1`: the Potency entry (with Furin (Homo sapiens); in assay [1]; in assay [2]; in assay [3]) was “inactive” throughout.

For the compound `CCCCc1nn2c(=O)cc(COC(=O)c3cccc(NC(=O)c4cccc(Cl)c4)c3)nc2s1`, the Potency with Furin (Homo sapiens) is 29.6 µM (active). Also, the Potency result in assay [1] and in assay [3] was “inactive” in each case.

Turning to `O=S(=O)(Nc1ccc(O)c(NS(=O)(=O)c2ccccc2)c1)c1ccccc1`, the Potency result (in the assay with Furin (Homo sapiens); in assay [1]; in assay [2]; in assay [3]) was “inactive” in each case. Moreover, in assay [7], the result was inactive.

With `O=C(OCC#CCSc1nnc(-c2ccc(F)cc2)o1)c1ccc(F)cc1`, the Potency result (with Furin (Homo sapiens); in assay [1]; in assay [2]; in assay [3]) was “inactive” each time. For the same compound, in assay [7], the result was inactive.
